Source: PubChem BioAssay (NCI)
The panel holds about 83,000 compounds, 20% with a hit somewhere; the sample as a whole holds those more often.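 The test compound was applied at a single concentration to cells in 96-well plates for 48 hours, and percent growth was recorded.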 A number with no mark means an inactive call. The source made the active and inactive calls. Rule for the calls: active = growth percent below 10; inactive = the rest.

What was measured:
Assay in all cases: NCI-60 one-dose screen, 48 h (100 = growth as untreated, 0 = no growth, -100 = all killed)
Conditions in all cases: 10 µM unless noted
SR leukemia = tested on: SR leukemia
RPMI-8226 leukemia = tested on: RPMI-8226 leukemia
OVCAR-8 ovarian = tested on: OVCAR-8 ovarian
OVCAR-5 ovarian = tested on: OVCAR-5 ovarian
OVCAR-4 ovarian = tested on: OVCAR-4 ovarian
SK-OV-3 ovarian = tested on: SK-OV-3 ovarian
OVCAR-3 ovarian = tested on: OVCAR-3 ovarian
HS 578T breast = tested on: HS 578T breast
NCI/ADR-RES ovarian = tested on: NCI/ADR-RES ovarian
T-47D breast = tested on: T-47D breast
BT-549 breast = tested on: BT-549 breast
MDA-MB-435 melanoma = tested on: MDA-MB-435 melanoma
SW-620 colon = tested on: SW-620 colon
MCF7 breast = tested on: MCF7 breast
HCT-116 colon = tested on: HCT-116 colon
HCC-2998 colon = tested on: HCC-2998 colon
KM12 colon = tested on: KM12 colon
IGROV1 ovarian = tested on: IGROV1 ovarian

Compound | growth (SR leukemia) | growth (RPMI-8226 leukemia) | growth (OVCAR-8 ovarian) | growth (OVCAR-5 ovarian) | growth (OVCAR-4 ovarian) | growth (SK-OV-3 ovarian) | growth (OVCAR-3 ovarian) | growth (HS 578T breast) [%] | growth (NCI/ADR-RES ovarian) | growth (T-47D breast) | growth (BT-549 breast) | growth (MDA-MB-435 melanoma) | growth (SW-620 colon) | growth (MCF7 breast) | growth (HCT-116 colon) | growth (HCC-2998 colon) | growth (KM12 colon) | growth (IGROV1 ovarian)
N#Cc1nc2c(S(=O)(=O)c3ccc(Cl)cc3)c(N)n(Nc3cccc(Cl)c3)c2nc1C#N | -6.78% (active) | 3.39% (active) | 24% | 68.4% | 42.6% | 50.2% | 59.4% | 31.2 | 79.6% | 53.5% | 47.8% | 53% | 35.9% | 58.5% | 32.9% | 82.3% | 64.3% | 
COC(=O)c1c2c(c[n+]([O-])c1C)C(=O)C=CC2=O |  | 57.6% | 35.3% | 118% | -13.2% (active) | 97% | -66.3% (active) | 86.3 | 97.1% | -11.9% (active) | 71.4% | -81.8% (active) | 0.106% (active) | -62% (active) | -9.77% (active) | 88.1% | 98.7% | 2.42% (active)
CC1=C(SCCC(=O)OC(C[Se]C2=C(C)C(=O)c3ccccc3C2=O)C(=O)NCCCCCC(=O)OCc2ccccc2)C(=O)c2ccccc2C1=O (centres undefined) |  | 30.2% | 39% | 44.6% | 53.2% | 32.7% | 21% | 34 | 21.1% | 49.9% | 67.3% | 25.1% | 45.7% | 28.2% | 4.77% (active) | 32% | 19.8% | 25%
C[n+]1cccc(CC(=O)NO)c1 | 98.4% |  | 95.3% | 110% | 106% | 90.9% | 110% | 101 | 105% | 79% |  | 107% | 105% | 96.4% | 104% | 110% | 107% | 101%
COc1cc(/C=C/C(=O)c2cccc(-n3cc(-c4ccccc4)[nH]c3=O)c2)ccc1O | 15.3% | -9.6% (active) |  | 61.3% | 49.1% | 92.2% | 6.11% (active) | 71.3 | 23.2% | 62.9% | 43.9% | 58.5% | 4.95% (active) | 16.5% | 13.5% | 78.9% | 15% | 2.96% (active)
COc1ccc(-c2nc3c(N)c(CO)c(C)nc3o2)cc1 | 100% |  | 110% | 85.1% | 104% | 106% |  | 105 | 89.7% | 90.9% | 118% | 103% | 118% | 86.1% | 103% | 87% | 96.5% | 86.9%
Cc1ccc(C(=O)COc2cccc(/C=C3\Oc4ccccc4C3=O)c2)cc1 | 71.9% | 106% | 106% | 106% | 85.7% | 134% | 96.6% | 322 | 88.3% | 50.3% | 124% | 90.2% | 123% | 116% | 94.2% | 108% | 100% | 
C=CCNc1nc(NN2C(=O)c3cccc4cccc(c34)C2=O)nc(-n2cnc3ccccc32)n1 |  | 65.7% | 81.5% | 77.2% | 52.5% | 40.9% | 84.5% | 35.9 | 72% | 54.8% | 82.5% | 97.5% | 90.6% | 55.1% | 79.8% | 91.8% | 18.6% | 46.7%
N#Cc1c(N2CCNCC2)nc2sc3cc(Cl)c(Cl)cc3n2c1=N | 116% | 80.2% | 94.5% | 131% | 85.5% | 84.7% | 107% | 114 | 106% | 89.5% | 118% | 113% | 99% | 75.2% | 97.1% | 118% | 115% | 
CCOC(=O)/C=C/c1cc2cc(-c3csc4ccccc34)ccc2[nH]1 | 0.282% (active) | 47.4% | 19.6% | 101% | 92.3% | 132% | 77.1% | 67.2 | 30.8% | 55% | 69.6% |  | 46.4% |  | 60.1% | 33.4% | 23.2% | 
COc1nc2c(c(=O)n1C)CN(c1ccccc1)C(=O)CN2C | 51.5% [100 µM] |  | 47.4% [100 µM] | 79.9% [100 µM] | 53.4% [100 µM] | 62.5% [100 µM] | 56.5% [100 µM] |  | 54.2% [100 µM] | 26.8% [100 µM] | 24.7% [100 µM] | 66.2% [100 µM] | 69.3% [100 µM] | 24.2% [100 µM] | 49.1% [100 µM] | 90.4% [100 µM] | 39.1% [100 µM] | 37.6% [100 µM]
O=C(O)CN1C(=O)CCC1=O | 112% |  | 99.4% | 101% |  | 104% | 115% | 115 | 112% | 90.4% | 103% |  | 114% | 92% | 115% | 110% | 104% | 118%
O=C(COc1ccc(/C=C2\Oc3ccccc3C2=O)cc1)Nc1nc2ccccc2s1 | -71.9% (active) | -56.8% (active) | 18.8% | 67.8% | 89.9% | 116% | 66.5% |  | 75.5% | 91.4% | 46.2% | 65% | 96.3% |  | 87.3% | 107% | -28.7% (active) | 
N#CCN1C(=O)C2C3=C(CCCC3)SC2N=C1CN1CCCC1 (centres undefined) | 81.1% | 50.2% | 97.7% | 101% | 101% | 109% | 113% |  | 96.3% | 97.2% | 114% | 105% | 95.3% | 109% | 94.2% | 96.9% | 109% | 
O=C(COc1ccc(/C=C2\Oc3ccccc3C2=O)cc1)c1ccc(Cl)cc1 | 90.8% | 111% | 105% | 97.4% | 115% | 105% | 96.6% | 112 | 110% | 98.5% | 121% | 90.7% | 115% | 95.3% | 88.5% | 97.4% | 98.5% | 
c1ccc2c(c1)nc(CN1CCOCC1)n1cc(N3CCCC3)nc21 | 87% | 62.6% | 94.5% | 92.9% | 111% | 89.8% | 110% | 92.5 | 99% | 95.6% | 100% | 106% | 99.7% | 96.5% | 93.5% | 99.8% | 99.1% | 
O=C(c1ccccc1)N1N=C(c2ccccc2)CC1c1nnc2n(Cc3ccccc3)c(=O)c3c4c(sc3n12)CCCC4 (centres undefined) | -16.1% (active) | 91.6% | 106% | 133% | 108% | 106% | 112% |  | 118% | 122% | 115% | 97.9% | 105% |  | 95.1% | 125% | 82.4% | 
COC(=O)/C=C1\S/C(=N\NS(=O)(=O)c2ccc(C)cc2)N(c2ccccc2)C1=O |  | 106% | 99.8% | 109% | 91% | 111% | 105% | 98.9 | 108% | 99.2% | 115% | 102% | 106% | 94.5% | 103% | 121% | 101% | 103%
